In PubChem BioAssay (NCI):
Values joined by “and” are separate entries in the source; they are usually repeats but may differ in a detail not shown here. Equal values may be shown once. Compounds without any hit were thinned out: in the full panel of roughly 83,000, 20% have a hit.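 Single-concentration screen, 48 h exposure, 96-well plates. Endpoint: percent growth. Below 10 = active.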 Active and inactive are the calls of the source.

Experiments:
Assay in all cases: NCI-60 one-dose screen, 48 h (100 = growth as untreated, 0 = no growth, -100 = all killed)
Settings in all cases: 10 µM unless noted
[1] = system: DU-145 prostate
[2] = system: K-562 leukemia
[3] = system: MALME-3M melanoma
[4] = system: MDA-MB-231 breast
[5] = system: RXF 393 renal
[6] = system: SF-268 CNS
[7] = system: SF-295 CNS
[8] = system: SF-539 CNS
[9] = system: UACC-257 melanoma
[10] = system: M14 melanoma
[11] = system: HT29 colon
[12] = system: SNB-75 CNS
[13] = system: SNB-19 CNS
[14] = system: U251 CNS
[15] = system: PC-3 prostate
[16] = system: SK-MEL-5 melanoma
[17] = system: UACC-62 melanoma
[18] = system: LOX IMVI melanoma
[19] = system: SK-MEL-28 melanoma
[20] = system: HCT-15 colon

SMILES | growth [1] | growth [2] | growth [3] | growth [4] | growth [5] | growth [6] | growth [7] | growth [8] | growth [9] | growth [10] | growth [11] | growth [12] | growth [13] | growth [14] | growth [15] | growth [16] | growth [17] | growth [18] | growth [19] | growth [20]
CCCCCCCCCCCCCCCC[N+](C)(C)C | -91.4% (active) and 15.9% (inactive) | -70% (active) and 9.42% (active) | -76.5% (active) and 13.8% (inactive) | -76.5% (active) and -8.58% (active) | -31.9% (active) | -57.5% (active) and -3.48% (active) | -65.5% (active) and 10.1% (inactive) | -67.3% (active) and -8.94% (active) | 61.2% (inactive) | -87.8% (active) and -43.2% (active) | -64% (active) and -42.4% (active) | -77.5% (active) and -23.3% (active) | -71.2% (active) and -40.6% (active) | -75.5% (active) and -94.2% (active) | -40.8% (active) and -32.8% (active) | -94.6% (active) and -73.7% (active) | -63% (active) and 25.6% (inactive) | -71.6% (active) and -73.9% (active) | -74.7% (active) and 25.6% (inactive) | 
COc1cc2c(cc1OC)-c1c3c(cc4c1[C@@H](C2)N(C)CC4)OCO3 | 45.3% (inactive) | 13.1% (inactive) | 54.3% (inactive) | 55.1% (inactive) | 35.2% (inactive) | 50.5% (inactive) | 51.6% (inactive) | 34.1% (inactive) | 35.5% (inactive) | 54.9% (inactive) | 29% (inactive) | 57.9% (inactive) | 48.4% (inactive) | 39.3% (inactive) | 39.8% (inactive) | 57.9% (inactive) | 45.2% (inactive) | 26.2% (inactive) |  | 
C[C@]12C[C@H](c3ccoc3)OC(=O)[C@H]1CC[C@@]1(C)[C@@H]2[C@H]2C=C[C@]1(O)C(=O)O2 | 109% (inactive) | 76.9% (inactive) | 101% (inactive) | 102% (inactive) | 102% (inactive) | 98.3% (inactive) | 91.1% (inactive) | 92.4% (inactive) | 86.2% (inactive) | 87.6% (inactive) | 82.3% (inactive) | 78.3% (inactive) | 102% (inactive) | 97.8% (inactive) | 74.8% (inactive) | 106% (inactive) |  | 106% (inactive) | 109% (inactive) | 
CNC(=O)O/N=C(\SC)C(=O)N(C)C | 117% (inactive) | 89.2% (inactive) | 117% (inactive) | 110% (inactive) | 105% (inactive) | 105% (inactive) | 113% (inactive) | 103% (inactive) | 103% (inactive) | 102% (inactive) |  | 101% (inactive) | 106% (inactive) | 101% (inactive) |  |  | 111% (inactive) | 90.4% (inactive) | 113% (inactive) | 105% (inactive)
O=C1C=C(N2CC2)c2ccccc2C1=O | 12.1% (inactive) | 9.26% (active) | 106% (inactive) | 88.8% (inactive) | 85.9% (inactive) | 51.6% (inactive) | 23.6% (inactive) | 63.3% (inactive) | 83.1% (inactive) | 63.6% (inactive) | 73.4% (inactive) | 90.2% (inactive) | 82.7% (inactive) | 65.3% (inactive) | 44.3% (inactive) | 59.7% (inactive) | 97.8% (inactive) | 39% (inactive) | 111% (inactive) | 
CC(=O)c1cccc(S(=O)(=O)F)c1 | 108% (inactive) | 112% (inactive) | 98.7% (inactive) | 104% (inactive) | 98.8% (inactive) | 108% (inactive) | 83.1% (inactive) | 89.1% (inactive) | 99.2% (inactive) | 91.3% (inactive) | 104% (inactive) | 117% (inactive) |  |  | 79% (inactive) | 110% (inactive) | 103% (inactive) | 90.1% (inactive) | 120% (inactive) | 96.3% (inactive)
O=c1c2ccccc2nc(-c2ccccc2Cl)n1-c1nnc(C(F)(F)F)s1 | 56.8% (inactive) | 11.4% (inactive) | -11.5% (active) | 52.3% (inactive) | 38.9% (inactive) | 38.8% (inactive) | 12% (inactive) | 19.7% (inactive) | 30% (inactive) | 35.1% (inactive) | 30.3% (inactive) | 53.9% (inactive) | 33.2% (inactive) | 16.6% (inactive) | 20% (inactive) |  | 10.3% (inactive) | 31.3% (inactive) | 30.2% (inactive) | 
C[C@H](O)CCC(=O)c1ccoc1 | 100% (inactive) | 96.5% (inactive) | 106% (inactive) | 108% (inactive) | 99.4% (inactive) | 98.9% (inactive) | 107% (inactive) | 102% (inactive) | 99.5% (inactive) | 108% (inactive) | 106% (inactive) |  | 100% (inactive) | 102% (inactive) |  | 99.9% (inactive) |  | 95.5% (inactive) | 115% (inactive) | 110% (inactive)
CN(C)[C@@H]1C(=O)C(C(N)=O)=C(O)[C@@]2(O)C(=O)C3=C(O)c4c(O)ccc(Cl)c4[C@@](C)(O)[C@H]3C[C@@H]12 | 103% (inactive) | 109% (inactive) and 93.8% (inactive) | 79.3% (inactive) and 80.7% (inactive) | 103% (inactive) and 98% (inactive) | 96.1% (inactive) and 94.3% (inactive) | 94.8% (inactive) and 98.9% (inactive) | 90.1% (inactive) and 103% (inactive) | 93.3% (inactive) and 92.1% (inactive) | 108% (inactive) and 106% (inactive) | 79.8% (inactive) and 92.6% (inactive) | 85.2% (inactive) and 109% (inactive) | 87.2% (inactive) and 84.1% (inactive) | 98.4% (inactive) and 97.9% (inactive) |  |  | 98.9% (inactive) and 100% (inactive) | 72.9% (inactive) and 89.5% (inactive) | 86% (inactive) and 95.6% (inactive) | 109% (inactive) and 112% (inactive) | 89.6% (inactive) and 105% (inactive)
O=Cc1cn(Cc2ccccc2)c2ccccc12 | 108% (inactive) | 53.3% (inactive) | 127% (inactive) | 92.7% (inactive) | 67.6% (inactive) | 104% (inactive) | 99.5% (inactive) | 95.1% (inactive) | 37.8% (inactive) | 117% (inactive) | 92% (inactive) | 67.8% (inactive) | 93.8% (inactive) | 68.5% (inactive) | 95% (inactive) | 85.5% (inactive) | 32.6% (inactive) | 79.4% (inactive) | 216% (inactive) | 
O=[N+]([O-])c1ccc(P(=O)(O)O)cc1 | 110% (inactive) | 108% (inactive) | 92.6% (inactive) | 109% (inactive) | 103% (inactive) | 106% (inactive) | 96% (inactive) | 103% (inactive) | 111% (inactive) | 96.1% (inactive) | 100% (inactive) | 80.2% (inactive) | 108% (inactive) | 96.2% (inactive) |  | 109% (inactive) | 105% (inactive) | 93.2% (inactive) | 109% (inactive) | 
COc1cc2c(c(OC)c1OC)-c1ccc(O)cc1[C@@H](NC(C)=O)CC2 | -21.6% (active) and -35.8% (active) | 3.22% (active) | 26.4% (inactive) | 9.66% (active) and -7.09% (active) | 26.3% (inactive) and 40.5% (inactive) | 19.5% (inactive) and 21% (inactive) | -13.7% (active) and -23.2% (active) | 2.98% (active) and -2.84% (active) | 54.1% (inactive) and 48.7% (inactive) | 11.5% (inactive) and 16.8% (inactive) | 5.06% (active) | 12.7% (inactive) and 14.9% (inactive) | 27.8% (inactive) and 26.4% (inactive) | 22.5% (inactive) and 18.3% (inactive) |  | -24.2% (active) and -61.7% (active) | 45.6% (inactive) and 24.4% (inactive) | 12.1% (inactive) and 20.2% (inactive) | 52.3% (inactive) and 40% (inactive) | 
CC(C)COC(=O)Cc1ccccc1 | 115% (inactive) | 109% (inactive) | 94.4% (inactive) | 120% (inactive) | 102% (inactive) | 104% (inactive) | 111% (inactive) | 97.5% (inactive) | 104% (inactive) | 103% (inactive) | 101% (inactive) | 99.9% (inactive) | 109% (inactive) | 101% (inactive) |  | 98.7% (inactive) | 107% (inactive) | 101% (inactive) | 112% (inactive) | 
